# Reference: PubChem BioAssay (NCI)
# Compounds without any hit were thinned out: in the full panel of roughly 83,000, 20% have a hit.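 Negative percent growth values reflect cell death: -40 means 40% of the cells present at the start died, and -100 means all died.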 Values without a mark were called inactive. Activity calls are given as the source filed them. The calls were made as follows: active = growth percent below 10; inactive = the rest.
# Columns and labels:
# Experiment in all cases: NCI-60 one-dose screen, 48 h (100 = growth as untreated, 0 = no growth, -100 = all killed)
# Conditions in all cases: 10 µM unless noted
# [1] = system: DU-145 prostate
# [2] = system: K-562 leukemia
# [3] = system: MALME-3M melanoma
# [4] = system: MDA-MB-231 breast
# [5] = system: RXF 393 renal
# [6] = system: SF-268 CNS
# [7] = system: SF-295 CNS
# [8] = system: SF-539 CNS
# [9] = system: UACC-257 melanoma
# [10] = system: M14 melanoma
# [11] = system: HCT-15 colon
# [12] = system: HT29 colon
# [13] = system: SNB-75 CNS
# [14] = system: SNB-19 CNS
# [15] = system: U251 CNS
# [16] = system: PC-3 prostate
# [17] = system: SK-MEL-5 melanoma
# [18] = system: UACC-62 melanoma
# [19] = system: LOX IMVI melanoma
# [20] = system: SK-MEL-28 melanoma
Structure (SMILES),growth [1],growth [2],growth [3],growth [4],growth [5],growth [6],growth [7],growth [8],growth [9],growth [10],growth [11],growth [12],growth [13],growth [14],growth [15],growth [16],growth [17],growth [18],growth [19],growth [20]
CCNC(=O)Oc1ccc(/C(=C(/C)c2ccc(Cl)cc2)c2ccc(OCCN3CCCCCC3)cc2)cc1,58.5%,5.06% (active),-58.4% (active),21.3%,-10.3% (active),53.9%,-40.1% (active),-44% (active),-19.9% (active),-76.5% (active),-31.6% (active),-48.4% (active),75.6%,34.2%,27.5%,13.4%,33.1%,2.74% (active),-87.8% (active),-76% (active)
Cc1ccc2c(n1)C(=O)C(Cl)=C(Nc1ccc(C(F)(F)F)cc1)C2=O,105%,7.13% (active),-49.6% (active),76.4%,-15.7% (active),97.7%,112%,101%,35.6%,28.6%,-58.6% (active),96.8%,115%,97.5%,91.5%,72.4%,95.3%,96.6%,-57.1% (active),51%
Cn1cc(-c2nn3cc(-c4ccncc4)nc3s2)c2cc(F)ccc21,90.8%,19.7%,65.5%,63.3%,88%,94.8%,96.7%,87%,111%,93.4%,38.7%,68.8%,65%,90.1%,98.3%,68.3%,87.6%,75.9%,10.5%,105%
O=C(CSc1nc2ccccc2c(=O)n1-c1ccc(Cl)cc1)N/N=C/c1ccc(Oc2ccc(Cl)cc2)cc1,13.1%,23%,-39.4% (active),30.4%,-43.8% (active),55.8%,64.7%,69.7%,59%,-39.4% (active),10.4%,1.76% (active),57.9%,28.5%,-20.5% (active),0.803% (active),10.9%,0.427% (active),-56.3% (active),3.17% (active)
COc1ccc(CC(C)=C(c2ccc(OCCN3CCCC3)cc2)c2ccc(OCCN3CCCC3)cc2)cc1,-88.6% (active),1.41% (active),-82.9% (active),-83.9% (active),-95.3% (active),-64.4% (active),-87.7% (active),-90.1% (active),-86.6% (active),-87.5% (active),-85.2% (active),-77.6% (active),-76.7% (active),-81% (active),-70.1% (active),-73.2% (active),-96.1% (active),-88.8% (active),-86.6% (active),-92.2% (active)
O=C(/C=C/c1cccc(F)c1)c1cccc(OCCCOc2cccc(C(=O)/C=C/c3cccc(F)c3)c2)c1,86.6%,21.7%,99.4%,81%,70.1%,92.1%,-19.8% (active),92.3%,107%,92%,9.37% (active),9.59% (active),112%,65.1%,34.5%,36.9%,99.4%,81.3%,-37.9% (active),106%
NCCNC(=O)c1cccc(COc2ccccc2NC(=O)c2cc(Br)c(Br)[nH]2)c1,96.3%,-16.3% (active),98.9%,91.4%,93.4%,61.9%,88.3%,96.2%,116%,102%,72.7%,101%,94.1%,71.1%,77.5%,82.1%,98.9%,96.8%,-30.8% (active),102%
CCN(CC)c1ccc(/C=N/NC(=O)c2ccc(NS(C)(=O)=O)cc2)cc1,37.9%,14.8%,15.5%,43.2%,12.3%,32%,11.4%,18.6%,-4.47% (active),0.0523% (active),20.4%,32.1%,73.3%,39.2%,31.1%,37.2%,4.46% (active),12.3%,9.94% (active),23.8%
O=C(CCCCCCNC(=O)C(O)(O)C(F)(F)F)Nc1ccc(-c2ccccc2)cc1,12%,9.55% (active),3.09% (active),25%,-45% (active),-4.51% (active),-32.1% (active),19.7%,14.8%,20.7%,9.19% (active),4.75% (active),40.4%,15.2%,-3.64% (active),28.7%,-41.5% (active),-61.4% (active),-77.4% (active),5.07% (active)
CCCCSC1=C(Cl)CN(c2ccccc2)C1=O,104%,91.6%,94.6%,98.2%,109%,106%,98.8%,97.3%,101%,103%,101%,114%,105%,101%,99.6%,103%,101%,95.7%,36.4%,101%
N#C/C(=C\c1ccc(-c2ccc(Cl)cc2)o1)C(=O)Nc1ncc(Cc2ccc(Br)cc2)s1,9.81% (active),42.7%,-34.1% (active),3.41% (active),33.1%,33.2%,-2.23% (active),1.63% (active),46.6%,10.2%,15.3%,7.27% (active),-18.1% (active),3.38% (active),-81.9% (active),9.73% (active),51.9%,1% (active),-69.7% (active),11%
COc1ccc(C(=NNS(=O)(=O)c2ccc(C)cc2)c2ccccc2)cc1OC,103%,94.3%,87.7%,91.2%,105%,95.5%,87.7%,105%,96.5%,102%,96.6%,103%,90.4%,94.6%,96.1%,93%,97.6%,70.3%,106%,108%
Cc1csc(/N=C(N)/N=C(\N)c2cccc(C#N)c2)n1,97.8%,43.5%,68.8%,88.7%,73.9%,77.4%,51.7%,76.7%,80.8%,45.2%,39.3%,62.4%,59.5%,72.3%,64.7%,77.4%,85.7%,52.1%,78.1%,74.6%
Cc1[nH]c(C(=O)Nc2ccccc2OCc2cccc(C(=O)NC3CCCNC3)c2)c(Cl)c1Cl (stereo not given),-89% (active),-38.9% (active),-68.4% (active),-68% (active),-69.4% (active),25.1%,-87.9% (active),-84.6% (active),94.6%,-87% (active),-84.2% (active),-58.9% (active),84.1%,-80.4% (active),-57.6% (active),-82.2% (active),-22.9% (active),-84.4% (active),-89.8% (active),-84.9% (active)
